# In publication PMC8384837, “Expanding the binding specificity for RNA recognition by a PUF domain”:
# How the values were obtained:
# Assay in all cases: yeast three-hybrid, YBZ-1, SC-Leu-His + 0.5 mM 3-AT, 4 days
# Details in all cases: tags: N-Gal4 AD-HA kept; label: inside an RPR1-promoter hybrid RNA with tandem MS2 sites; ssRNA
# [1] = target: PUM1 PUF domain R4-ANL (Homo sapiens, UniProt Q14671 828-1176, N971A;H972N;Q975L)
# Summary of the method: (§1)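 Each repeat of the Pumilio-1 PUF domain was randomized at its three base-contacting residues, and these libraries were co-expressed from a centromeric plasmid with matching RNA elements in strain YBZ-1. After four days on SC-Leu (input) or SC-Leu-His + 0.5 mM 3-AT (selection), the repeat regions were PCR-amplified and Illumina-sequenced. The interaction score compares variant frequency between input and selection as a log change, computed in log2 with a pseudocount of 1 for absent variants.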
# [2] = target: PUM1 PUF domain R4-SPR (Homo sapiens, UniProt Q14671 828-1176, N971S;H972P;Q975R)
# Summary of the method: as §1
# [3] = target: PUM1 PUF domain R4-WGS (Homo sapiens, UniProt Q14671 828-1176, N971W;H972G;Q975S)
# Summary of the method: as §1
# [4] = target: PUM1 PUF domain R5-KHS (Homo sapiens, UniProt Q14671 828-1176, C1007K;R1008H;Q1011S)
# Summary of the method: as §1
# [5] = target: PUM1 PUF domain R5-CGR (Homo sapiens, UniProt Q14671 828-1176, R1008G;Q1011R)
# PUM1 PUF domain R5-CGR, sequence (Q14671 828-1176 R1008G/Q1011R): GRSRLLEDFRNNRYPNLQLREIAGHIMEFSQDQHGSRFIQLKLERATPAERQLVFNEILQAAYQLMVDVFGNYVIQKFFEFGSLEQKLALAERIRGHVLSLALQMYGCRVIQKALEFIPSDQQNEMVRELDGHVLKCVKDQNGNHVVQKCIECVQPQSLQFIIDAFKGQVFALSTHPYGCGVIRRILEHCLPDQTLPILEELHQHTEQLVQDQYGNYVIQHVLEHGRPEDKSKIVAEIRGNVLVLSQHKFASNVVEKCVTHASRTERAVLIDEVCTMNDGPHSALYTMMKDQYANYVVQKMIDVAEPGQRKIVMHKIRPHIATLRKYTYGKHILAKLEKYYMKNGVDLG
# Summary of the method: as §1
# [6] = target: PUM1 PUF domain R5-NPR (Homo sapiens, UniProt Q14671 828-1176, C1007N;R1008P;Q1011R)
# Summary of the method: as §1
# [7] = target: PUM1 PUF domain R8-FFK (Homo sapiens, UniProt Q14671 828-1176, N1122F;Y1123F;Q1126K)
# PUM1 PUF domain R8-FFK, sequence (Q14671 828-1176 N1122F/Y1123F/Q1126K): as the sequence (Q14671 828-1176 R1008G/Q1011R) above, with G181R, R184Q, N295F, Y296F, Q299K counted along it
# Summary of the method: as §1
# [8] = target: PUM1 PUF domain R4-AQY (Homo sapiens, UniProt Q14671 828-1176, N971A;H972Q;Q975Y)
# Summary of the method: as §1
# [9] = target: PUM1 PUF domain R4-AYP (Homo sapiens, UniProt Q14671 828-1176, N971A;H972Y;Q975P)
# Summary of the method: as §1
# [10] = target: PUM1 PUF domain R7-LST (Homo sapiens, UniProt Q14671 828-1176, S1079L;N1080S;E1083T)
# PUM1 PUF domain R7-LST, sequence (Q14671 828-1176 S1079L/N1080S/E1083T): as the sequence (Q14671 828-1176 R1008G/Q1011R) above, with G181R, R184Q, S252L, N253S, E256T counted along it
# Summary of the method: as §1
sequence,measurement,setting,value
GGCUAGAACUAGUGGAUCCCCCGGCGCCCGGCGGCUCGAGCCCGGGUAAGUGUACAUAGUCUGCAUGCCGCCGGGCGCCAUGCCUGCAGGUCGACUCUAGAAAACAUG,binding signal,[1],1.38 log2 enrichment (interaction score)
same,binding signal,[2],2.73 log2 enrichment (interaction score)
same,binding signal,[3],2.86 log2 enrichment (interaction score)
GGCUAGAACUAGUGGAUCCCCCGGCGCCCGGCGGCUCGAGCCCGGGUAAGUGUCAAUAGUCUGCAUGCCGCCGGGCGCCAUGCCUGCAGGUCGACUCUAGAAAACAUG,binding signal,[4],4.98 log2 enrichment (interaction score)
same,binding signal,[5],4.13 log2 enrichment (interaction score)
same,binding signal,[6],4.07 log2 enrichment (interaction score)
GGCUAGAACUAGUGGAUCCCCCGGCGCCCGGCGGCUCGAGCCCGGGUAAGUGUAUAUAGUCUGCAUGCCGCCGGGCGCCAUGCCUGCAGGUCGACUCUAGAAAACAUG,binding signal,[1],2.71 log2 enrichment (interaction score)
same,binding signal,[2],3.12 log2 enrichment (interaction score)
same,binding signal,[3],5.21 log2 enrichment (interaction score)
GGCUAGAACUAGUGGAUCCCCCGGCGCCCGGCGGCUCGAGCCCGGGUAAGUGUGAAUAGUCUGCAUGCCGCCGGGCGCCAUGCCUGCAGGUCGACUCUAGAAAACAUG,binding signal,[4],2.1 log2 enrichment (interaction score)
GGCUAGAACUAGUGGAUCCCCCGGCGCCCGGCGGCUCGAGCCCGGGUAAGCGUAAAUAGUCUGCAUGCCGCCGGGCGCCAUGCCUGCAGGUCGACUCUAGAAAACAUG,binding signal,[7],3.27 log2 enrichment (interaction score)
GGCUAGAACUAGUGGAUCCCCCGGCGCCCGGCGGCUCGAGCCCGGGUAAGUGUAAAUAGUCUGCAUGCCGCCGGGCGCCAUGCCUGCAGGUCGACUCUAGAAAACAUG,binding signal,[4],2.33 log2 enrichment (interaction score)
same,binding signal,[8],3.35 log2 enrichment (interaction score)
same,binding signal,[9],7.85 log2 enrichment (interaction score)
same,binding signal,[3],3.11 log2 enrichment (interaction score)
GGCUAGAACUAGUGGAUCCCCCGGCGCCCGGCGGCUCGAGCCCGGGUAAGUUUAAAUAGUCUGCAUGCCGCCGGGCGCCAUGCCUGCAGGUCGACUCUAGAAAACAUG,binding signal,[10],3.64 log2 enrichment (interaction score)
GGCUAGAACUAGUGGAUCCCCCGGCGCCCGGCGGCUCGAGCCCGGGUAAGUGUUAAUAGUCUGCAUGCCGCCGGGCGCCAUGCCUGCAGGUCGACUCUAGAAAACAUG,binding signal,[4],6.04 log2 enrichment (interaction score)
same,binding signal,[6],4.1 log2 enrichment (interaction score)
